From PubChem BioAssay
A number with no mark means an inactive call. For part of these data: Results with a measured potency or affinity are listed apart. Activity calls are given as the source filed them. Unless noted, how the calls were made is not given here.

Experiments:
[1] = antimalarial activity against Dd2 strain (AID 2302;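 active means growth inhibition above 50% at the single 2 µM test dose, taken to imply half-maximal potency below 2 µM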;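 further: 0% = DMSO untreated growth and 100% = chloroquine plus artemisinin killed control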); details: P. falciparum Dd2 in RBCs, LDH growth readout, 72 h; at 2 µM; hits give high values
[2] = human hepatoma cell viability loss – ATP luminescence, cytotoxicity control for P. falciparum antimalarial project, primary screen (AID 2303;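 active means inhibition above 50%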;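 further: 0% = DMSO wells and 100% = digitonin-killed cells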); details: HepG2 viability, 24-48 h, at 10 µM, hits give high values
[3] = target: L-lactate dehydrogenase (Plasmodium falciparum (isolate CDC / Honduras)) (UniProt Q27743); experiment: PfLDH activity inhibition – cell lysate, 3D7 strain, counter-screen for P. falciparum growth inhibition project (AID 2304);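 further: 0% = vehicle and 100% = reference inhibitor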; details: P. falciparum 3D7 crude extract, LDH APAD/NBT absorbance; at 2 µM; hits give high values
Sequence of L-lactate dehydrogenase (Plasmodium falciparum (isolate CDC / Honduras)) (Q27743 whole entry, looked up): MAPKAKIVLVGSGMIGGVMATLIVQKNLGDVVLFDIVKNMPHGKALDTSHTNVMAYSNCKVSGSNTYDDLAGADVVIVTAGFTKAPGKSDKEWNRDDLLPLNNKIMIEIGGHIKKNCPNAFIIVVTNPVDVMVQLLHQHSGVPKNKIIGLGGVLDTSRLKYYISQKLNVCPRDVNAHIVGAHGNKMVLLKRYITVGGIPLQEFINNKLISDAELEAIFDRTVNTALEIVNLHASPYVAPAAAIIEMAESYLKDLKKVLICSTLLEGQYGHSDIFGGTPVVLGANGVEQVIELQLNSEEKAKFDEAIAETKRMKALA

[4] = inhibition of 3D7 malaria parasite growth – strain 3D7 (AID 2306);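 further: 0% = DMSO wells and 100% = chloroquine plus artemisinin control wells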; details: P. falciparum 3D7 erythrocytic growth, LDH absorbance, 72 h; at 2 µM; hits give high values
[5] = target: Calcium-dependent protein kinase 1 (Plasmodium falciparum (isolate 3D7)) (UniProt P62344); experiment: PfCDPK1 kinase inhibitors, biochemical, TCAMS library (AID 1159585; cut-off not given, nearly all actives have IC50 up to about 0.98 µM;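 further: inhibitors leave more ATP so luminescence rises with inhibition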); details: recombinant PfCDPK1, Kinase-Glo ATP depletion luminescence
Sequence of Calcium-dependent protein kinase 1 (Plasmodium falciparum (isolate 3D7)) (P62344 whole entry, looked up): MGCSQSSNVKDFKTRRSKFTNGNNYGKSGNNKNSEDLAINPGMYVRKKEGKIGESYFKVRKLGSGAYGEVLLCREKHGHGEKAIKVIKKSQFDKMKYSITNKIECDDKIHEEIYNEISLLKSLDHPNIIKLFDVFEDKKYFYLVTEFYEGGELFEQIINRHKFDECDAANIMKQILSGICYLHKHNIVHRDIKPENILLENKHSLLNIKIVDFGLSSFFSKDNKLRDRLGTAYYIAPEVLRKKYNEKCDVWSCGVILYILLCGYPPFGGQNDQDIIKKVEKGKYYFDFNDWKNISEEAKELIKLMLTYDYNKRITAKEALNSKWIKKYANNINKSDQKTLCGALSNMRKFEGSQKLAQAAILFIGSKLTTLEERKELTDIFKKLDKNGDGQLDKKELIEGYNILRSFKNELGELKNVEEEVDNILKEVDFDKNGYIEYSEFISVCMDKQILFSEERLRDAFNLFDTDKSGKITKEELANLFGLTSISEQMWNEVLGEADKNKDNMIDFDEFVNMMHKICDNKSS

[6] = target: Plasmodium falciparum protein kinase 6 (PK6, PF3D7_1337100) (UniProt Q8IDW1); experiment: PfPK6 kinase inhibitors, biochemical, TCAMS library (AID 1159586); details: recombinant PfPK6, Kinase-Glo ATP depletion luminescence
Sequence of Plasmodium falciparum protein kinase 6 (PK6, PF3D7_1337100) (Q8IDW1 1-305): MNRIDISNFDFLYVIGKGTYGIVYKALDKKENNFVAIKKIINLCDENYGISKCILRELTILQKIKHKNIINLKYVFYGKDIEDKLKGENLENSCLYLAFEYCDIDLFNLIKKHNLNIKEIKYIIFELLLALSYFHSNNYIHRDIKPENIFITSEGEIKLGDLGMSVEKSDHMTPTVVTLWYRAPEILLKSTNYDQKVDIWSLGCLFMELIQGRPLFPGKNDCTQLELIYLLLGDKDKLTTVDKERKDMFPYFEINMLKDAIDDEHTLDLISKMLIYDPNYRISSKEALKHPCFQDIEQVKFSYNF

[7] = target: Protein kinase 7 (PK7), Plasmodium falciparum 3D7 (PF3D7_0213400) (UniProt Q7YTF7); experiment: inhibition of Plasmodium PK7 catalytic activity – biochemical, TCAMS antimalarial set, Kinase-Glo luminescence (AID 1159587); details: recombinant PfPK7, Kinase-Glo ATP depletion luminescence
Sequence of Protein kinase 7 (PK7), Plasmodium falciparum 3D7 (PF3D7_0213400) (Q7YTF7 1-343): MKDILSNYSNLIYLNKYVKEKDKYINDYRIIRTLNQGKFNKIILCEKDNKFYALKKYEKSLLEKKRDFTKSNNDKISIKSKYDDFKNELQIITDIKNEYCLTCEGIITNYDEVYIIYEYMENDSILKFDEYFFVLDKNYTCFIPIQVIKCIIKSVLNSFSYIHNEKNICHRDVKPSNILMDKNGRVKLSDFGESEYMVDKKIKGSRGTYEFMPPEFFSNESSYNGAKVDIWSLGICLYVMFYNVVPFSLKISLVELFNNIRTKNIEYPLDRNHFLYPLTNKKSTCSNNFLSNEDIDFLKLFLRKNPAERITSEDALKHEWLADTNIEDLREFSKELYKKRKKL

[8] = target: Calcium-dependent protein kinase 4 (Plasmodium falciparum (isolate 3D7)) (UniProt Q8IBS5); experiment: PfCDPK4 kinase inhibitors, biochemical, TCAMS library (AID 1159588; cut-off not given, nearly all actives have IC50 up to about 0.91 µM); details: recombinant PfCDPK4, Kinase-Glo ATP depletion luminescence
Sequence of Calcium-dependent protein kinase 4 (Plasmodium falciparum (isolate 3D7)) (Q8IBS5 whole entry, looked up): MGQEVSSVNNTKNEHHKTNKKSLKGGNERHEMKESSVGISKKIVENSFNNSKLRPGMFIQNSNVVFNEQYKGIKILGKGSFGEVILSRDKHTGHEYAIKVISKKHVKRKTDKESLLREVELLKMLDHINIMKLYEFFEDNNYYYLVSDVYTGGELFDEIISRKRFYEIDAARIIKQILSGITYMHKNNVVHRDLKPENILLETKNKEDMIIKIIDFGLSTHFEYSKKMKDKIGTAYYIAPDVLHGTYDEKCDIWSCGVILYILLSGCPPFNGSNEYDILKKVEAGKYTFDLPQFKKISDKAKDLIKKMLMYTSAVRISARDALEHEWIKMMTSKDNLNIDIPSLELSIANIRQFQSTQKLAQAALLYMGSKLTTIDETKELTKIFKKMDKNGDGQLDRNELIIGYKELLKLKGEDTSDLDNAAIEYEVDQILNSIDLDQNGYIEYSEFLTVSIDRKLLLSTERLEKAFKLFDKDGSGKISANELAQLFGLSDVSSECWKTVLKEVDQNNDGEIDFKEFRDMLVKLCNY

Row | Structure (SMILES) | growth inhibition [1] | inhibition [2] | inhibition [3] | growth inhibition [4] | outcome [5] | outcome [6] | outcome [7] | outcome [8]
1 | Cc1cccc2[nH]c(-c3ccc(-c4cccc(CNCc5ccc(CN)cc5)c4)s3)nc12 | 48% | 11% | -2% | 99% (active) | inactive | inactive | inactive | inactive
2 | Nc1nc(N)c2c(ccc3c2ccn3CCCCO)n1 | 49% | 61% (active) | -2% | 93% (active) | inactive | inactive | inactive | inactive
3 | CN(C)CCNC(=O)c1ccc(-c2ccc3c(Nc4ccccc4)c(C(N)=O)cnc3c2)cc1 | 68% (active) | 9% | 6% | 99% (active) | inactive | inactive | inactive | inactive
4 | CN(C)CCOc1cc(NC(=O)Nc2ccc(-c3ccncc3)c3ccccc23)ccc1I | 46% | 35% | -3% | 97% (active) | inactive | inactive | inactive | inactive
5 | CC(CCc1ccc(OCc2ccccc2)cc1)NCC(O)c1ccccc1 (configuration not stated) | 72% (active) | 9% | -1% | 86% (active) | inactive | inactive | inactive | inactive
6 | CN1CCN(c2ccnc3ccc(NC(=O)Nc4ccc(Cl)cc4)cc23)CC1 | 99% (active) | 11% | 0% | 103% (active) | inactive | inactive | inactive | inactive
7 | c1cc(CN2CCN(CCN3CCOCC3)CC2)cc(-c2cccc(-c3nc4ccccc4[nH]3)c2)c1 | 100% (active) | 29% | -2% | 100% (active) | inactive | inactive | inactive | inactive
8 | O=C(/C=C/c1ccc(Cl)c(Cl)c1)NCCCCCN1CCC(NC(=O)Nc2ccc(C(F)(F)F)cc2)CC1 | 34% | 58% (active) | 3% | 94% (active) | inactive | inactive | inactive | inactive
9 | COc1cc(NC(=O)c2cccc([N+](=O)[O-])c2)cc(S(=O)(=O)c2ccc(Cl)cc2)c1 | 23% | -12% | -3% | 88% (active) | inactive | inactive | inactive | inactive
10 | Cc1ccc(CNC(=O)[C@H](Cc2ccccc2)Nc2cc(C)nc(NCC3CCCCC3)n2)cc1 | 89% (active) | -10% | 0% | 101% (active) | inactive | inactive | inactive | inactive
11 | Cc1ccc(-n2c(Sc3ncnc4sccc34)nnc2N2CCCC2)cc1 | 100% (active) | 0% | -3% | 99% (active) | inactive | inactive | inactive | inactive
12 | Cc1ccc(CON2C(N)=NC(N)=NC2(C)C)cc1C | 88% (active) | 64% (active) | -9% | 92% (active) | inactive | inactive | inactive | inactive
13 | CN(C)CCN(C)Cc1ccc(-c2ccc(NC(=O)c3ccc(Cl)cc3)cc2)cc1 | 19% | 51% (active) | -2% | 91% (active) | inactive | inactive | inactive | inactive
14 | CN(C)Cc1ccc(-c2cc3c(-c4ccc(CN(C)C)cc4)ccnc3[nH]2)cc1 | 96% (active) | 86% (active) | 0% | 100% (active) | inactive | inactive | inactive | inactive
15 | CCN(C(=O)NC)[C@@H]1c2cc(C#N)ccc2OC(C)(C)[C@H]1O | 2% | 3% | -8% | 96% (active) | inactive | inactive | inactive | inactive
16 | CCCCNC(=O)[C@@H]1CCCN1C(=O)c1ccc(O)c(-c2ccc(Cl)c(Cl)c2)c1 | 92% (active) | -1% | -1% | 98% (active) | inactive | inactive | inactive | inactive
17 | O=C(N[C@@H](CC1CCCCC1)C(=O)NC1CC1)c1ccc(O)c(-c2cccc(C(F)(F)F)c2)c1 | 47% | -5% | -4% | 99% (active) | inactive | inactive | inactive | inactive
18 | Cc1ccc(CNC(=O)[C@H](CC(C)C)Nc2cc(C)nc(Nc3ccccc3)n2)cc1 | 19% | 12% | -1% | 97% (active) | inactive | inactive | inactive | inactive
19 | COc1cc(NC(=O)C(c2ccc(Cl)cc2)C(C)C)cc(OC)c1OC (configuration not stated) | 100% (active) | 10% | -1% | 101% (active) | inactive | inactive | inactive | inactive
20 | COc1cc2nccc(Nc3ccc4c(cnn4Cc4cccc(F)c4)c3)c2cc1OC | 99% (active) | 29% | -6% | 101% (active) | inactive | inactive | inactive | inactive

Row | Structure (SMILES) | growth inhibition [1] | inhibition [2] | inhibition [3] | growth inhibition [4] | outcome [5] | outcome [6] | outcome [7] | outcome [8]
21 | Cc1cc2nc(-c3ccc(C(=O)NCCCc4ccccc4)cc3)[nH]c2cc1C | 5% | 7% | -2% | 91% (active) | inactive | inactive | inactive | inactive
22 | Cc1cc(N[C@@H](Cc2ccccc2)C(=O)NC2CCCC2)nc(NCCCOC(C)C)n1 | 43% | -4% | -3% | 92% (active) | inactive | inactive | inactive | inactive
23 | O=C(N[C@H]1CCN(Cc2ccc(OC3CCN(Cc4ccccc4)CC3)cc2)C1)c1ccc(Cl)c(Cl)c1 | 6% | 37% | 1% | 90% (active) | inactive | inactive | inactive | inactive
24 | OCCN1CCN(c2ccc(Nc3ccnc4cc5ccccc5cc34)cc2)CC1 | 100% (active) | 98% (active) | -1% | 100% (active) | inactive | inactive | inactive | inactive
25 | CCOc1cc(CNCCCCCCNCc2cc(OCC)c(OCC)c3ccccc23)c2ccccc2c1OCC | 99% (active) | 100% (active) | 2% | 101% (active) | inactive | inactive | inactive | inactive
26 | Cc1cc(NC2CCN(Cc3ccccc3)CC2)nc(NCCCCc2ccccc2)n1 | 60% (active) | 65% (active) | 2% | 100% (active) | inactive | inactive | inactive | inactive
27 | NC(N)=NN=CC(=O)Nc1ccc(C(F)(F)F)cc1 | 9% | 5% | 1% | 100% (active) | inactive | inactive | inactive | inactive
28 | NCc1ccc(CNCc2ccc(-c3ccc(-c4nc5ccc(C(F)(F)F)cc5[nH]4)s3)cc2)cc1 | 92% (active) | 34% | -2% | 95% (active) | inactive | inactive | inactive | inactive
29 | Cc1cccc(C(=O)NCCCN2CCC(NC(=O)/C=C/c3ccc(Cl)c(Cl)c3)CC2)c1 | 23% | 39% | 1% | 98% (active) | inactive | inactive | inactive | inactive
30 | O=C(c1cccc(-c2cccc(-c3nc4ccc(C(F)(F)F)cc4[nH]3)c2)c1)N1CCCCC1CN1CCC(O)C1 (configuration not stated) | 101% (active) | 51% (active) | 0% | 91% (active) | inactive | inactive | inactive | inactive
31 | O=C(/C=C/c1ccc(Cl)c(Cl)c1)NCCCCCN1CCC(C(=O)Nc2ccc(F)c(Cl)c2)CC1 | -3% | 25% | 2% | 100% (active) | inactive | inactive | inactive | inactive
32 | CCNCc1cccc(-c2ccc3ccnc(N)c3c2)c1 | 98% (active) | 17% | 0% | 100% (active) | inactive | inactive | inactive | inactive
33 | CCOC(=O)C1=C(C)N=c2sc(=Cc3ccccc3O)c(=O)n2C1c1ccc(OC)c2ccccc12 (configuration not stated) | 38% | -6% | 1% | 97% (active) | inactive | inactive | inactive | inactive
34 | Cc1cc(NC(=O)c2cccs2)ccc1OC1CCN(Cc2ccc(C#N)cc2)CC1 | 92% (active) | 34% | 4% | 94% (active) | inactive | inactive | inactive | inactive
35 | Clc1ccc(Sc2cncnc2N2CCOCC2)cc1 | -6% | 66% (active) | -2% | 95% (active) | inactive | inactive | inactive | inactive
36 | CCNc1cc(C(=O)N[C@@H](Cc2ccccc2)[C@H](O)CNCc2cccc(OC)c2C)cc(N2CCCCS2(=O)=O)c1 | 98% (active) | 8% | -1% | 97% (active) | inactive | inactive | inactive | inactive
37 | COc1ccc(-c2nc3cccnc3n2CC(=O)Nc2c(C)cc(C)cc2C)c(OC)c1 | 21% | 77% (active) | 1% | 91% (active) | inactive | inactive | inactive | inactive
38 | O=c1cc(NCCCNCc2ccc3c(c2)OC(F)(F)O3)[nH]c2ccccc12 | 94% (active) | -9% | -6% | 100% (active) | inactive | inactive | inactive | inactive
39 | O=C(NC1CCN(Cc2ccc(F)cc2)CC1)c1ccc(-c2cccc(C(F)(F)F)c2)s1 | 11% | 88% (active) | 4% | 83% (active) | inactive | inactive | inactive | inactive
